Compound activity: PubChem BioAssay, National Center for Advancing Translational Sciences (NCATS)
KB-3-1 tox – KB-3-1 parental cell cytotoxicity | 400,000 compounds, 1.4% hits | KB-3-1 viability, CellTiter-Glo ATP luminescence, 72 h | Potency, µM (doses to about 46.1 µM), hits mostly cytotoxic; also: potency is read from the fitted curve at half-maximal effect; % is scaled to controls: 0 for no effect and ±100 for the full control effect; nearly all actives have a fitted effect of over 60% in size
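Screening of KB-3-1 cells (DMEM, 10% FBS, phenol-red free) ran from lowest to highest compound concentration; after 72 h at 37 °C viability was read luminescently and curves fitted.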
KB-V1 cytotox – kills drug-selected multidrug resistant KB-V1 cells; KB-V1 MDR cells viability, CellTiter-Glo, 72 h; Potency, µM (doses to about 46.1 µM), hits mostly cytotoxic; 400,000 compounds, 3.4% hits; AID 1347076; also: potency is read from the fitted curve at half-maximal effect; % is scaled to controls: 0 for no effect and ±100 for the full control effect; nearly all actives have a fitted effect of over 60% in size
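KB-V1 MDR subline cells in DMEM (phenol-red free, 10% FBS) exposed to compounds in qHTS concentration series for 72 h at 37 degrees C. Viability read by CellTiter-Glo luminescence; concentration-effect curves fitted after normalization and correction.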
SW480 rerep – inducers of DNA re-replication in SW480 colon cancer cells | SW480 DNA re-replication, Hoechst DNA content imaging, 48 h | Potency, µM (doses to about 46.1 µM), for inactives: at the top dose re-replication activation, hits mostly activators | 340,000 compounds, 1.8% hits | AID 624297; also: potency is read from the fitted curve at half-maximal effect; % of control where 0% means no effect; nearly all actives have a fitted effect of over 55% in size
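Hoechst fluorescence of nuclei (405 nm excitation, 500-530 nm emission) measured by plate-scanning imager after 48 hr compound exposure at 37 C; re-replication scored as increased number of nuclei with elevated intensity.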
S-ASM inh – human S-ASM enzyme inhibition; placental ASM, HMU-PC fluorogenic substrate, 60 min; Potency, µM (top dose mostly 57.5 µM), for the others: at the top dose activity change, negative = inhibition, most hits filed as inhibitors; 340,000 compounds, 0.006% hits; AID 504937; also: potency is read from the fitted curve at half-maximal effect
Target sequence (P17405 47-631 limits assumed): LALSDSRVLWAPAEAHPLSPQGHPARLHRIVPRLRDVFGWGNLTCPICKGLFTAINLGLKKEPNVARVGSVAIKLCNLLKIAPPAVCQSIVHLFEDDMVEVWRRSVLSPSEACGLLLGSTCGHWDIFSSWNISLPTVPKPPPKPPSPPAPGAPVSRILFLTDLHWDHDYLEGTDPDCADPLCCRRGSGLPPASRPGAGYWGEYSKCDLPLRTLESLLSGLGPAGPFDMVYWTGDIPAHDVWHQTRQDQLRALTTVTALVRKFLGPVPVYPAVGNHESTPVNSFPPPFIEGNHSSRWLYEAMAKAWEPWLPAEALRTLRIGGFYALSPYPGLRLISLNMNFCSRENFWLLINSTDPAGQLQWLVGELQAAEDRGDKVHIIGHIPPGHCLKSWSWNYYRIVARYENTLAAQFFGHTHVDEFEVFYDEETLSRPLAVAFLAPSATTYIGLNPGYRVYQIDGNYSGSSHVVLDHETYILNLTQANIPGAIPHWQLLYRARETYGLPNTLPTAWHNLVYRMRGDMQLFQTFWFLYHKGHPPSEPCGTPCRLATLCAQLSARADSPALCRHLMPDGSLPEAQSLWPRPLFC
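qHTS format. ASM enzyme prepared from human placenta hydrolyses the fluorogenic substrate HMU-PC0 (9 uM final) over 60 min at 37 °C after a 10 min compound preincubation.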
MCF10A rerep – inducers of DNA re-replication in MCF 10A breast cells; Potency, µM (top dose mostly 46.1 µM), for inactives: at the top dose activity, positive = re-replication, hits mostly activators; MCF 10A DNA re-replication, Hoechst nuclear intensity, 48 h; 350,000 compounds, 2.9% hits; also: potency is read from the fitted curve at half-maximal effect; % of control where 0% means no effect; nearly all actives have a fitted effect of over 50% in size
Giardia killer – kills Giardia lamblia; 340,000 compounds, 0.15% hits; activity change, % at 7.66 µM, hits read low; Giardia lamblia trophozoite viability; in the data active = activity change below about -80%; inconclusive = between about -30% and that limit;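 also: parasites exposed to compound for two days anaerobically before the ATP read; % is scaled to controls: 0 for no effect and ±100 for the full control effect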
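Media and compound were dispensed first, then trophozoites at 100 cells/well; plates sat 48 hrs at 37 deg C without oxygen before ATP luminescence reagent was added and read after 15-30 min at room temperature.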
Active calls of the source: *; i = inactive; ? = inconclusive; . = no result given; [ ] = dose if it differs, or a comment. Most compounds without a hit are left out; they make up all but 6.9% or so of the library. Unless noted, calls follow the shape of the dose curve; as a rule, active = well fitted curve in the direction sought with a large enough effect; inconclusive = small, poorly fitted or top-dose-only effect, or another doubt; inactive = no such curve, though single readings can be large; an effect the other way counts as inactive or inconclusive.

SMILES	KB-3-1 tox	KB-V1 cytotox	SW480 rerep	S-ASM inh	MCF10A rerep	Giardia killer
O=C(NCCCCc1ccccc1)c1ccc(F)cc1	i	i	1%	3%	3%	-5
CN1CCN(C(CNC(=O)C(=O)Nc2ccccc2C#N)c2ccc3c(c2)OCO3)CC1 (configuration not stated)	i	i	.	.	.	.
c1ccc2c(c1)oc1c(NCC3CCCO3)ncnc12 (configuration not stated)	i	16µM*	-5%	3%	-1%	10
O=C(COc1ccc(Cl)cc1)N(Cc1ccccc1)c1ccccn1	i	i	3%	1%	?	25
O=C(CNC(=O)c1ccccc1Br)N/N=C/c1cc(Br)ccc1O	i	i	7.3µM*	242%	?	?
COc1ccc(-c2nc(CNC(=O)NC3CCCCC3)c(C)o2)cc1	i	i	.	.	.	.
O=C(CC(=O)NCc1ccccc1)NCc1ccccc1	i	i	-119%	-1%	-6%	7
COc1ccc(CCNC(=O)c2coc(=O)c(Br)c2)cc1	?	i	?	152%	5.8µM*	0
CC(C(=O)NCc1ccccc1)n1ccc2cc(S(=O)(=O)N3CCCC3)ccc21 (configuration not stated)	i	i	.	.	.	.
Cc1ccc(-c2nn(CC(=O)NC3CCCCC3)c3c2cnc2ccc(F)cc23)cc1C	i	i	.	.	.	.
COc1ccc(CCNC(=O)c2ccc3c(c2)CCN3S(=O)(=O)c2ccccc2)cc1OC	i	i	.	.	.	.
Cc1cccc(-n2c(=O)c3c(c4cc(C)ccc4n3C)n(CC(=O)NCC3CCCO3)c2=O)c1 (configuration not stated)	i	i	.	.	.	.
CCn1c(Cc2ccccc2)nnc1SCC(=O)Nc1ccc(OC)cc1	i	i	?	-2%	15%	13
O=C(CSc1nc2ccccc2[nH]1)N1CCN(c2ccccc2)CC1	i	16µM*	-3%	-2%	12%	-9
Nc1c(C(=O)NCc2ccco2)c2nc3ccccc3nc2n1CCc1ccccc1	i	?	7.3µM*	i	1.8µM*	11
NC(=S)n1[nH]c(-c2ccc([N+](=O)[O-])cc2)c(N=Nc2ccccc2[N+](=O)[O-])c1=O	i	i	-10%	-1%	-2%	31
CC(C)C1C(=O)N(Cc2cn(CCC3OCCO3)nn2)CCS(=O)(=O)N1Cc1ccc(-c2ccc(Cl)cc2)cc1 (configuration not stated)	?	16µM*	.	.	.	.
Cc1ccc(S(=O)(=O)NC(C)(C)CN2CCc3ccccc3C2)cc1	i	?	6.5µM*	0%	20%	-15
O=C(Nc1ccc(S(=O)(=O)N2CCCC2)cc1)c1ccc([N+](=O)[O-])cc1	i	i	-5%	0%	-2%	-5
Cc1cccc(-n2c(SCC(=O)Nc3ncc(Cl)cc3Cl)nc3ccccc32)c1	2.9µM*	?	?	-12%	15%	23
Cc1ccc(N(CC(=O)Nc2ccc3c(c2)OCCO3)S(=O)(=O)c2c(C)noc2C)cc1	i	?	-1%	-10%	-3%[9.22 µM]	-6
CCOc1ccc(-c2csc(/C(C#N)=C/c3ccc(Br)cc3)n2)cc1	i	i	.	.	.	.
Cc1ccc(-c2csc3nc[nH]c(=S)c23)cc1C	?	13µM*	?	-3%	?	-5
Cc1ccc2c(CN(C)Cc3ccccc3)cc(=O)oc2c1C	?	?	3%	-4%	0%	8
CCOc1ccc(NC(=O)CCC(=O)NNC(=O)Nc2cccc(Cl)c2)cc1	i	?	?	-2%	0.18µM*	9
COc1ccc(OC)c(NC(=O)CN2C(=O)CCc3cc(S(=O)(=O)N4CCCCC4)ccc32)c1	i	i	.	.	.	.
